# MCF10A rerep: inducers of DNA re-replication in MCF 10A breast cells; MCF 10A DNA re-replication, Hoechst nuclear intensity, 48 h; 350,000 tested, 2.9% active; Potency, µM (titrated, usually from 46.1 µM), actives largely listed as activators; note: nearly all actives have a fitted effect of over 50% in size
# SW480 rerep: induces DNA re-replication in SW480 colon adenocarcinoma cells | SW480 DNA re-replication, Hoechst DNA content imaging, 48 h | Potency, µM (highest dose often 46.1 µM), actives largely listed as activators | 340,000 tested, 1.8% active | AID 624297; note: nearly all actives have a fitted effect of over 55% in size
#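 Image-based read-out: total Hoechst fluorescence of nuclei (405 nm excitation, 500-530 nm emission), with hits raising the fraction of high-intensity nuclei. SW480 colon cells incubated 48 hr with compounds at 37 C.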
# KB-3-1 tox: kills parental KB-3-1 adenocarcinoma cells | Potency, µM (titrated, usually from 46.1 µM), actives largely listed as cytotoxic | 400,000 tested, 1.4% active | AID 1347075 | KB-3-1 viability, CellTiter-Glo ATP luminescence, 72 h; note: nearly all actives have a fitted effect of over 60% in size
#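 72 h, 37 °C compound treatment of KB-3-1 parental cells; CellTiter-Glo added, 10 min, luminescence read. Data corrected against DMSO-only plates and normalized before curve fitting.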
# VP16 counter: Gal4-VP16 reporter inhibition counter-screen; Potency, µM (doses to about 53.6 µM), hits mostly inhibitors; Drosophila S2 Gal4-VP16 UAS-luciferase, luminescence, 20 h; AID 2546; 310,000 tested, 3.5% active;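 note: Gal4-VP16 expression switched on by copper sulfate through the metallothionein promoter; nearly all actives have a fitted effect of over 50% in size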
# RORg inh: ROR gamma (mouse) transcription inhibition | P51450 | Drosophila S2 Gal4-RORgamma UAS-luciferase reporter, 20 h | Potency, µM (top dose mostly 53.6 µM), usual class: inhibitors | 310,000 tested, 5.4% active | AID 2551; note: nearly all actives have a fitted effect of over 60% in size
# Target sequence (P51450 whole entry, looked up, the tested form may be a part): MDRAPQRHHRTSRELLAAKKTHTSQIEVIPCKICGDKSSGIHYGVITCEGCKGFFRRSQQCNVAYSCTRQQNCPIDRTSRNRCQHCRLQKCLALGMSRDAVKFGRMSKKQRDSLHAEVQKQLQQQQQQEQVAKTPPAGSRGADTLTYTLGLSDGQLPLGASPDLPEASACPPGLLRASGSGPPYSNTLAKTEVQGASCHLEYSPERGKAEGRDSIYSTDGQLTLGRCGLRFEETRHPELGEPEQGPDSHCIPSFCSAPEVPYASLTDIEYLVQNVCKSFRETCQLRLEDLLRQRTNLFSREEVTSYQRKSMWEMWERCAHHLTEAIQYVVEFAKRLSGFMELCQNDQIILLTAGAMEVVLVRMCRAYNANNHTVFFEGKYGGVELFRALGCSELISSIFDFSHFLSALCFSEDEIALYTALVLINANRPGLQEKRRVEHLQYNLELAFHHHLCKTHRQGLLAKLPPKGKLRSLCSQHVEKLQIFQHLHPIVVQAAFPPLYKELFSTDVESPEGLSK
#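 Luciferase reporter read in Schneider cells carrying Gal4-RORγ (mouse) and UAS-Photinus luciferase; cells given compound 1 h before 700 uM copper sulfate induction, then incubated 20 h at ambient temperature.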
# KB-V1 MDR tox: kills drug-selected multidrug resistant KB-V1 cells; KB-V1 MDR cells viability, CellTiter-Glo, 72 h; Potency, µM (series often up to 46.1 µM), hits mostly cytotoxic; 400,000 tested, 3.4% active; note: nearly all actives have a fitted effect of over 60% in size
#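 Compound-treated KB-V1 multidrug-resistant cells, 72 h, 37 degrees C; viability by CellTiter-Glo. Fitted qHTS curves give the values.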
# A number is an active result; i = inactive; ? = inconclusive; nt = no result given; [ ] = dose if it differs, or a comment. The list is not random: actives were taken first. Their share in the collection is about 10%. Calls come from the whole dose curve; as a rule, active = well fitted curve in the direction sought with a large enough effect; inconclusive = small, poorly fitted or top-dose-only effect, or another doubt; inactive = no such curve, though single readings can be large; an effect the other way counts as inactive or inconclusive.
SMILES,MCF10A rerep,SW480 rerep,KB-3-1 tox,VP16 counter,RORg inh,KB-V1 MDR tox
CCNc1ncc2nc(-c3cc(F)cc(F)c3)c(=O)n(CCOC)c2n1,nt,nt,nt,i,i,nt
COc1ccc(C(=O)N/N=C/c2c(CO)cnc(C)c2O)cc1,i,i,i,i,?,?
FC(F)(F)c1cc(NC(=S)Nc2ccc3cc4ccccc4cc3c2)cc(C(F)(F)F)c1,nt,nt,nt,i,i,nt
Cc1cc(C)c2c(=O)n(CC(=O)NC3CCCC3)sc2n1,21µM,i,?,?,?,i
CCc1cc2c(nc1CC)CCN(CC/C(C)=N/OC[C@@H](O)COCc1ccco1)C2,nt,nt,nt,i[10 µM],i[10 µM],nt
CN1CCN(S(=O)(=O)c2ccc(Sc3nnnn3-c3ccccc3)c([N+](=O)[O-])c2)CC1,6.5µM,16µM,?,?,7.1µM,?
Cc1cc2ncc(-c3ncc(C(F)(F)F)cc3Cl)cn2n1,i,i,?,10µM,7.9µM,i
CN1/C(=C\C=N\NC(=O)c2ccc(O)cc2)C(C)(C)c2ccccc21,i,i,i,2.5µM,4.5µM,i
CN(C)c1ccc(/C=C/c2nc3ccccc3s2)cc1Cl,nt,nt,i,nt,nt,i
CCOC(=O)c1ccc(NC(=O)c2nc[nH]c2C(=O)N2CCC(C)CC2)cc1,i,i[9.22 µM],i,?,10µM,i
COc1ccccc1NC(=O)c1cc2ccc(O)cc2o/c1=N\O,?,?,i,2.2µM,0.89µM,i
CS(=O)(=O)c1ccc(Sc2nc3ccccc3s2)c([N+](=O)[O-])c1,?,7.31µM,i,10µM,11.2µM,?
COc1cccc(CN2CCN(Cc3ccco3)CC2)c1,i,i,i,i,i,i
O=C(Nc1nc(-c2cc(Cl)sc2Cl)cs1)c1ccccc1,21µM,i,?,?,i,i
COc1ccc(C/C(N)=N/OC(=O)c2ccc(Cl)cc2)cc1,i,i,i,i,i,i
CC(CC(=O)NCc1ccc(Cl)cc1Cl)CC1=NS(=O)(=O)c2ccccc2N1 (stereo not given),nt,nt,i,nt,nt,?
CCOC(=O)c1c(-c2cccs2)csc1NC(=O)CSc1ncn[nH]1,?,i,i,?,?,21µM
Cc1cc(C=C2C(=O)c3ccccc3C2=O)c(C)n1-c1ccccc1,?,i,i,16µM,0.063µM,i
Cc1ccc(NC(=O)c2cnn(-c3ccccc3)c2C)cc1C,i,i,?,?,5.01µM,?
O=C(NC(=S)NCCC1=CCCCC1)c1cncc(Br)c1,?,i,i,8.91µM,4.47µM,?
O=C(CNc1ccc2c(c1)OCO2)N/N=C\c1cn(Cc2ccccc2)c2ccccc12,i,i,?,?,12.6µM,?
COc1cc2cc(C(=O)NC(C)c3cccc4ccccc34)c(N)nc2cc1OC (stereo not given),nt,nt,i,nt,nt,i
Cc1ccc(CNS(=O)(=O)c2ccc(-c3cnc(C4CC4)o3)cc2)cc1,i,i,i,i,i,i
COc1cc(NC(=O)c2ccc(C)cc2)ccc1NC(=O)c1cc2ccccc2o1,i,i,i,i,i,i
Cc1onc(-c2ccccc2)c1C(=O)Oc1cccnc1,i,i,i,i,7.9µM,i
SMILES,MCF10A rerep,SW480 rerep,KB-3-1 tox,VP16 counter,RORg inh,KB-V1 MDR tox
CCc1ccccc1NC(=S)NN,nt,nt,nt,?,11µM,nt
Cc1ccc(Cn2c(=N)c(C(=O)NCC3CCCO3)cc3c(=O)n4cccc(C)c4nc32)cc1 (stereo not given),21µM,8.2µM,i,i,i,i
CN(Cc1ccccc1)c1nnc(NC(=O)Nc2cccc(Br)c2)s1,nt,nt,i,nt,nt,i
Cc1ccc2c(c1)[C@H]1[C@H](CO2)[C@H](c2ccccc2)[C@]2(C)C(=O)Nc3ccccc3C(=O)N12,3.26µM,9.2µM,i,nt,nt,?
CC(C)Cn1c(N)c(C(=O)COC(=O)c2ccc(Cl)cc2)c(=O)n(C)c1=O,i,i,i,i,i,i
CCCC(=O)O[C@]1(C(=O)CCl)[C@H](C)C[C@@H]2[C@H]3CCC4=CC(=O)C=C[C@]4(C)[C@@]3(F)C(=O)C[C@@]21C,i,i,nt,i,10µM,nt
COc1cc2c(cc1OC)C(c1cccc(Cl)c1)CC(=O)N2 (stereo not given),i,i[9.22 µM],i,i,i,i
CC1=CC(=O)N(c2ccn(C)n2)C1=O,i,i,i,12.6µM,14.1µM,i
O=C(NC(=S)Nc1cc(C(F)(F)F)ccc1Cl)c1ccccc1,i,?,i,?,2.51µM,i
CCn1nc(NC(=O)c2ccco2)c2cc3ccccc3nc21,20.6µM,?,i,i,i,?
CC[C@H](C)[C@@H]1O[C@]2(CC[C@@H]1C)C[C@H]1C[C@H](CC=C(C)[C@@H](O[C@@H]3C[C@H](OC)[C@H](O[C@@H]4C[C@H](OC)[C@H](O)[C@H](C)O4)[C@H](C)O3)[C@@H](C)C=CC=C3CO[C@@H]4[C@@H](O)C(C)=C[C@@H](C(=O)O1)[C@]34O)O2,nt,nt,nt,i,i,nt
CN1CCN(c2ccc(Nc3ccnc4cc(Cl)ccc34)cc2)CC1,i,?,?,nt,nt,?
CCN(CC(=O)Nc1c(F)cccc1F)C(=O)CCC(=O)c1ccc(F)cc1,i,i,i,nt,nt,i
Cn1nnc(NC(=S)NC(=O)c2cccc3c(Br)cccc23)n1,i,i,i,2.8µM,0.89µM,i
O=c1c2c(-c3ccccc3)csc2ncn1/N=C/c1ccc(O)c([N+](=O)[O-])c1,i,i,i,i,i,i
CN(C)c1ccc(N/C=C/C(=O)c2ccccc2)cc1,?,?,i,10µM,5.6µM,?
CC(C)N1C(=O)C(O)(c2c[nH]c3ccccc23)c2ccccc21 (stereo not given),nt,nt,i,nt,nt,i
C/C=C/c1ccc(OCC(=O)Nc2ccc(C(N)=O)cc2)c(OC)c1,?,i,i,i,i,?
c1ccc(-c2nc3nc4ccccc4nc3n2Cc2ccco2)cc1,?,i,i,20µM,i,i
Cc1ccccc1CNC(=O)c1ccc2[nH]c(C)c(C)c2c1,nt,nt,i,nt,nt,i
CCC(=O)NC(/C=C/c1ccccc1)c1cc([N+](=O)[O-])c2cccnc2c1O (stereo not given),nt,nt,nt,2µM,2.24µM,nt
O=C(CN1CCCN(Cc2cccc(F)c2)S1(=O)=O)Nc1ccc2c(c1)OCCO2,nt,nt,i,nt,nt,i
Cc1ncsc1C(=O)Nc1nc2c(s1)CCCC2,i,?,16µM,i,i,13µM
COc1cc(/C=C/C(=O)c2ccccc2O)cc(OC)c1OC,?,?,?,?,2µM,i
O=C(Nc1ccc(N2CCOCC2)cc1)c1csc([C@H]2C[C@H](O)[C@@H](CO)O2)n1,nt,nt,i,nt,nt,i
CC(=O)C[C@H](O)CC(=O)[C@@H]1OC(=O)CCCCCCc2ccccc21,i,i,i,nt,nt,i
Cc1ccc(C)c(NC(=O)C2CCCN2S(=O)(=O)c2ccc3c(c2)CCCC(=O)N3)c1 (stereo not given),nt,nt,i,nt,nt,i

# Compound activity (PubChem)
